# From the supplement of paper PMC6555819
# Key:
# Test in all cases: PBM binding z-score (relative to random genomic background probes); higher = stronger binding; sequences stand for … in GC…GCGATTGACAGCGTAGAATGAAGG
# [1] = system: FXR:RXRa (NR concentration 270 nM, RXRa partner concentration 90 nM)
# In short: (§1)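 Binding z-scores take random background probes as their reference. They come from custom Agilent 4×180K protein-binding microarrays incubated 1 h with ligand-free nuclear receptor dimers, with antibodies against each partner (one per run) detecting binding. Scanned fluorescence was regression-normalized.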
# [2] = system: LXRa:RXRa (NR concentration 270 nM, RXRa partner concentration 90 nM)
# In short: as §1
# [3] = system: LXRa homodimer (NR concentration 270 nM)
# In short: as §1
# [4] = system: LXRb:RXRa (NR concentration 270 nM, RXRa partner concentration 90 nM)
# In short: as §1
# [5] = system: LXRb homodimer (NR concentration 270 nM)
# In short: as §1
# [6] = system: PPARa:RXRa (NR concentration 270 nM, RXRa partner concentration 90 nM)
# In short: as §1
# [7] = system: PPARg:RXRa (NR concentration 180 nM, RXRa partner concentration 90 nM)
# In short: as §1
# [8] = system: PPARg:RXRa 270nM:90nM, anti-RXR (NR concentration 270 nM, RXRa partner concentration 90 nM)
# In short: as §1
# [9] = system: PPARg:RXRa 30nM:10nM, anti-RXR (NR concentration 30 nM, RXRa partner concentration 10 nM)
# In short: as §1
# [10] = system: PPARg:RXRa 90nM:30nM, anti-RXR (NR concentration 90 nM, RXRa partner concentration 30 nM)
# In short: as §1
# [11] = system: PPARg:RXRa DBDmut IVT, anti-RXR (DBD mutation: RXRa K156A/R161A, NR concentration 270 nM, RXRa partner concentration 90 nM)
# In short: as §1
# [12] = system: PPARg:RXRa IVT, anti-PPARg (NR concentration 270 nM, RXRa partner concentration 90 nM)
# In short: as §1
# [13] = system: PPARg DBDmut:RXRa IVT, anti-PPARg (DBD mutation: PPARg1 K132A/R137A, NR concentration 270 nM, RXRa partner concentration 90 nM)
# In short: as §1
# [14] = system: PPARg DBDmut IVT, anti-PPARg (DBD mutation: PPARg1 K132A/R137A, NR concentration 270 nM)
# In short: as §1
# [15] = system: PPARg homodimer (NR concentration 180 nM)
# In short: as §1
# [16] = system: PXR:RXRa (NR concentration 270 nM, RXRa partner concentration 90 nM)
# In short: as §1
# [17] = system: PXR homodimer (NR concentration 270 nM)
# In short: as §1
# [18] = system: RARa:RXR (NR concentration 270 nM, RXRa partner concentration 90 nM)
# In short: as §1
# [19] = system: RARa homodimer (NR concentration 270 nM)
# In short: as §1
# [20] = system: RARb:RXRa (NR concentration 270 nM, RXRa partner concentration 90 nM)
# In short: as §1
Sequence,PBM binding z-score [1],PBM binding z-score [2],PBM binding z-score [3],PBM binding z-score [4],PBM binding z-score [5],PBM binding z-score [6],PBM binding z-score [7],PBM binding z-score [8],PBM binding z-score [9],PBM binding z-score [10],PBM binding z-score [11],PBM binding z-score [12],PBM binding z-score [13],PBM binding z-score [14],PBM binding z-score [15],PBM binding z-score [16],PBM binding z-score [17],PBM binding z-score [18],PBM binding z-score [19],PBM binding z-score [20]
GCTGCTAGGTCAGGTTGATCAGCTAACGGGTACG,1.01,0.585,-0.478,0.353,-0.451,1.47,0.663,0.926,-0.231,0.36,3.25,2.17,-1.1,-0.366,0.196,0.316,-0.392,0.656,-0.919,3.06
TCTATTAGTTGAAGGTCAACCGACGAGTCCGTTT,3.86,4.66,4.55,3.9,1.95,3.95,1.56,3.57,3.89,3.78,2.82,2.45,1.21,0.836,3.86,4.22,2.78,4.4,3.23,4.02
AGAATGAGGTTAAGATCCGGGAAACAGAATACAT,2.5,1.75,-0.0766,1.58,-0.277,3.26,2.03,1.97,0.812,1.72,2.97,2.71,1.45,0.576,0.097,0.953,0.0989,2,0.396,1.88
CGTCCAAGGTCAATGCTAGGTCAGTGAGAGCATT,6.44,5.68,2.93,4.16,0.966,5.13,4.1,4.72,2.14,3.48,3.49,4.04,0.572,-0.0566,6.21,5.05,2.93,6.05,1.51,5.23
CCTGCTAGGTCAATGTTCAGCTAAAGCAGCTCGC,3.04,2.39,-0.0143,1.52,0.516,3,2.51,3.63,0.934,2.93,4.27,3.55,-0.21,-0.461,1.39,0.795,-0.474,1.54,-0.305,3.8
ATCTCTAGGTAAGAATCAGTTCAGTGAAGAACGC,0.825,0.702,0.74,0.521,0.992,0.326,0.0299,0.324,0.4,0.435,1.32,0.899,0.992,1.06,1.4,1.05,1.2,0.793,2.09,0.435
